Source: PubChem BioAssay AID1159580 (chemical genetic matrix, 2015)
“And” between values parts separate entries of the source, which are not always exact repeats. Identical values can stand only once. The campaign covered roughly 5,500 compounds. About 2,000 (36%) were called active. Inconclusive results (about 18%) are left out. Rule as the data show it: active = normalized growth mostly below about 0.91 (no sharp cut-off); inconclusive = no clear call, values can overlap the other calls; inactive = mostly above about 0.92. This is one part of the list.

Assay: chemical genetic growth profiling, strain panel (AID 1159580);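 also: tested at 20 µM; growth read once vehicle control cultures reached saturation at 30 °C; 1 = growth at the plate median or of vehicle wells; lower values mean less growth of the strain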
Details: S. cerevisiae deletion strains, growth OD

Measured: normalized growth

COc1cc2c(cc1O)CCNC2C (stereo not drawn)
inactive: locus YAL021C, strain ccr4, hits give low values 1.01 | locus YAL026C, strain drs2, hits give low values 1 | locus YAL030W, strain snc1, hits give low values 0.993 | locus YBL061C, strain skt5, hits give low values 1 | locus YBR009C, strain hhf1, hits give low values 1 | locus YBR021W, strain FUR4, hits give low values 1.01 | locus YBR023C, strain chs3, hits give low values 0.999 | locus YBR171W, strain sec66, hits give low values 0.982 | locus YBR229C, strain ROT2, hits give low values 0.993 | locus YBR231C, strain swc5, hits give low values 0.984 | locus YBR279W, strain paf1, hits give low values 0.996 | locus YCL011C, strain gbp2, hits give low values 0.992 | locus YCL016C, strain dcc1, hits give low values 1.01 | locus YCL029C, strain bik1, hits give low values 0.968 | locus YCL061C, strain MRC1, hits give low values 0.989 | locus YCL069W, strain vba3, hits give low values 0.996 | locus YCR088W, strain abp1, hits give low values 0.975 | locus YDL005C, strain med2, hits give low values 0.978 | locus YDL035C, strain GPR1, hits give low values 1.03 | locus YDL040C, strain nat1, hits give low values 0.991 | locus YDL074C, strain BRE1, hits give low values 1 | locus YDL101C, strain DUN1, hits give low values 0.989 | locus YDL134C, strain PPH21, hits give low values 1 | locus YDL185W, strain tfp1, hits give low values 0.981 | locus YDL192W, strain arf1, hits give low values 0.976 | locus YDR001C, strain nth1, hits give low values 0.999 | locus YDR069C, strain doa4, hits give low values 0.975 | locus YDR101C, strain arx1, hits give low values 0.963 | locus YDR137W, strain rgp1, hits give low values 0.99 | locus YDR150W, strain NUM1, hits give low values 0.996 | locus YDR159W, strain sac3, hits give low values 1.01 | locus YDR162C, strain NBP2, hits give low values 1.01 | locus YDR195W, strain ref2 0.94 | locus YDR297W, strain sur2, hits give low values 0.993 | locus YDR318W, strain mcm21, hits give low values 0.982 | locus YDR334W, strain swr1, hits give low values 0.99 | locus YDR335W, strain msn5, hits give low values 0.983 | locus YDR388W, hits give low values 0.98 | locus YDR392W, strain spt3, hits give low values 1.03 | locus YDR502C, strain sam2, hits give low values 0.982 | locus YEL003W, strain gim4, hits give low values 0.999 | locus YEL037C, strain rad23, hits give low values 1 | locus YEL061C, strain CIN8 (second series), hits give low values 0.99 | locus YEL061C, strain CIN8, hits give low values 0.996 | locus YER015W, strain faa2, hits give low values 0.995 | locus YER016W, strain bim1, hits give low values 1.01 | locus YER110C, hits give low values 0.965 | locus YER111C, strain swi4, hits give low values 0.975 | locus YER155C, strain BEM2 (second series), hits give low values 0.94 | locus YER155C, strain BEM2, hits give low values 0.98 | locus YER167W, strain BCK2, hits give low values 1.01 | locus YFR010W, strain ubp6, hits give low values 0.978 | locus YGL078C, strain dbp3, hits give low values 0.984 | locus YGL086W, strain mad1, hits give low values 0.968 | locus YGL167C, strain pmr1, hits give low values 0.993 | locus YGL173C, strain kem1, hits give low values 1 | locus YGL227W, strain vid30, hits give low values 0.993 | locus YGL240W, strain doc1, hits give low values 0.971 | locus YGL248W, strain PDE1, hits give low values 0.988 | locus YGL253W, strain hxk2, hits give low values 1 | locus YGR135W, strain pre9, hits give low values 0.977 | locus YGR252W, strain gcn5, hits give low values 0.983 | locus YHR013C, strain ard1, hits give low values 0.99 | locus YHR027C, strain rpn1, hits give low values 1 | locus YHR030C, strain SLT2, hits give low values 0.993 and 1.05 | locus YHR079C, strain IRE1 (second series), hits give low values 0.979 | locus YHR079C, strain IRE1, hits give low values 1.05 | locus YHR094C, strain hxt1, hits give low values 0.971 | locus YHR129C, strain ARP1, hits give low values 0.992 | locus YHR142W, strain chs7, hits give low values 1.01 | locus YHR200W, strain rpn10, hits give low values 1 | locus YIL066C, strain RNR3, hits give low values 1.01 | locus YIL073C, strain SPO22, hits give low values 0.963 | locus YIL125W, strain kgd1, hits give low values 0.981 | locus YIR030C, strain dcg1, hits give low values 0.978 | locus YJL092W, strain hpr5, hits give low values 0.991 | locus YJL095W, strain BCK1 (second series), hits give low values 0.978 | locus YJL095W, strain BCK1, hits give low values 0.984 and 1.01 | locus YJL115W, strain asf1, hits give low values 0.988 | locus YJL129C, strain trk1, hits give low values 0.99 | locus YJL134W, strain LCB3, hits give low values 0.995 | locus YJL154C, strain vps35, hits give low values 0.994 | locus YJL164C, strain tpk1, hits give low values 1 | locus YJL166W, strain qcr8, hits give low values 0.987 | locus YJL168C, strain set2, hits give low values 0.973 | locus YJL187C, strain SWE1 (second series), hits give low values 0.992 | locus YJR043C, strain POL32, hits give low values 1.05 | locus YJR066W, strain TOR1, hits give low values 0.982 | locus YKL009W, strain mrt4, hits give low values 0.961 | locus YKL068W, hits give low values 0.987 | locus YKL085W, strain MDH1 (second series), hits give low values 0.982 | locus YKL085W, strain MDH1, hits give low values 0.982 | locus YKL160W, strain elf1, hits give low values 0.994 | locus YKR001C, strain vps1, hits give low values 0.958 | locus YKR026C, strain gcn3, hits give low values 0.989 | locus YKR091W, strain srl3, hits give low values 0.991 | locus YLL001W, strain dnm1, hits give low values 0.982 | locus YLL026W, hits give low values 0.987 | locus YLL041C, strain sdh2, hits give low values 0.992 | locus YLR027C, strain aat2, hits give low values 0.98 | locus YLR039C, strain RIC1, hits give low values 1.02 | locus YLR058C, strain SHM2, hits give low values 0.995 | locus YLR102C, strain apc9, hits give low values 0.974 | locus YLR113W, strain HOG1, hits give low values 0.977 | locus YLR221C, strain rsa3, hits give low values 0.996 | locus YLR258W, strain gsy2, hits give low values 0.998 | locus YLR262C, strain YPT6 (second series), hits give low values 0.994 | locus YLR262C, strain YPT6, hits give low values 1.05 | locus YLR268W, strain sec22, hits give low values 0.965 | locus YLR320W, strain mms22, hits give low values 0.994 | locus YLR330W, strain CHS5, hits give low values 1 | locus YLR342W, strain FKS1 (second series), hits give low values 1.03 | locus YLR342W, strain FKS1, hits give low values 0.987 | locus YLR357W, strain rsc2, hits give low values 0.979 | locus YLR370C, strain arc18, hits give low values 0.988 | locus YLR371W, strain rom2, hits give low values 0.967 | locus YLR384C, strain iki3, hits give low values 0.985 | locus YLR418C, strain cdc73, hits give low values 0.973 | locus YML016C, strain PPZ1, hits give low values 0.991 | locus YML032C, strain rad52, hits give low values 0.99 | locus YML120C, strain ndi1, hits give low values 0.991 | locus YML124C, strain tub3, hits give low values 0.984 | locus YMR058W, strain fet3, hits give low values 0.991 | locus YMR078C, strain ctf18, hits give low values 0.977 | locus YMR125W, strain sto1, hits give low values 1 | locus YMR129W, hits give low values 0.996 | locus YMR205C, strain PFK2, hits give low values 0.991 | locus YMR223W, strain ubp8, hits give low values 0.985 | locus YMR231W, strain pep5, hits give low values 0.984 | locus YMR307W, strain GAS1, hits give low values 1.08 | locus YNL067W, strain RPL9B, hits give low values 0.988 | locus YNL071W, strain lat1, hits give low values 0.988 | locus YNL128W, strain TEP1, hits give low values 0.992 | locus YNL153C, strain GIM3, hits give low values 0.988 | locus YNL183C, strain NPR1, hits give low values 0.974 | locus YNL209W, strain ssb2, hits give low values 0.997 | locus YNL233W, strain BNI4, hits give low values 0.982 | locus YNL248C, strain rpa49, hits give low values 0.997 | locus YNL250W, strain rad50, hits give low values 0.99 | locus YNL271C, strain bni1, hits give low values 0.975 | locus YNL298W, strain CLA4, hits give low values 0.989 | locus YNL307C, strain MCK1, hits give low values 0.969 | locus YNL322C, strain KRE1 (second series), hits give low values 0.98 | locus YNR049C, strain mso1, hits give low values 0.987 | locus YNR052C, strain pop2, hits give low values 0.973 | locus YOL012C, strain htz1 0.945 | locus YOL147C, strain pex11, hits give low values 0.979 | locus YOR001W, strain rrp6, hits give low values 0.958 | locus YOR061W, strain CKA2, hits give low values 0.997 | locus YOR069W, strain VPS5, hits give low values 0.987 | locus YOR070C, strain gyp1, hits give low values 0.999 | locus YOR080W, strain dia2, hits give low values 0.987 | locus YOR083W, strain WHI5, hits give low values 0.988 | locus YOR106W, strain vam3, hits give low values 0.989 | locus YOR136W, strain idh2, hits give low values 0.964 | locus YOR144C, strain elg1, hits give low values 0.983 | locus YOR184W, strain ser1, hits give low values 0.988 | locus YOR231W, strain MKK1, hits give low values 1 | locus YOR265W, strain rbl2, hits give low values 0.984 | locus YOR270C, strain vph1, hits give low values 1.02 | locus YOR290C, strain snf2, hits give low values 0.999 | locus YOR316C, strain cot1, hits give low values 0.981 | locus YPL051W, strain arl3, hits give low values 0.985 | locus YPL055C, strain LGE1, hits give low values 1 | locus YPL078C, strain atp4, hits give low values 0.989 | locus YPL106C, strain sse1, hits give low values 0.991 | locus YPL240C, strain hsp82, hits give low values 1 | locus YPL256C, strain CLN2, hits give low values 1.06 | locus YPR119W, strain clb2, hits give low values 0.978 | locus YPR141C, strain kar3, hits give low values 0.968 | locus YPR163C, strain tif3, hits give low values 0.979 | locus YPR167C, strain met16, hits give low values 0.974 | strain wtn01, hits give low values 0.952
